{"source": "PubChem BioAssay (Tox21)", "note": "Records with an inconclusive call do not appear. Where a call stands in place of a potency, no number is given. A number with no mark means an inactive call. Calls of active or inactive are those of the source. The call rests on the fitted dose curve; in most records, active means well fitted activation curve with a large enough effect in the repeat runs; inconclusive means weak or mixed curves, or effect the other way; inactive means no such curve, though single readings can be large or run the other way. Potency means the concentration at half of the fitted maximal effect."}
{"assay": "qHTS assay to identify small molecule agonists of the estrogen related receptor signaling pathway with the pleiotropic PPARgamma coactivator (PGC) from Tox21 10K library (AID 1224842); further: nearly all actives have a fitted effect of over 15% in size", "conditions": "PGC/ERR reporter cell line, luciferase ONE-Glo, 18 h; series mostly up to 92.4 µM", "source_text": "National Center for Advancing Translational Sciences [NCATS] NIH Chemical Genomics Center [NCGC] U.S. Environmental Protection Agency [EPA] National Institutes of Environmental Health Sciences [NIEHS] National Toxicology Program [NTP] Assay overview: Estrogen related receptors (ERRs), the first orphan nuclear receptors discovered, play an important role in the control of cellular energy metabolism. ERRs are required for high-energy production in response to the environmental challenges. The pleiotropic PPARgamma coactivator (PGC) is a major partner of ERR and a key regulator in energy homeostasis. Together they have been implicated in the etiology of metabolic disorders such as Type 2 diabetes and metabolic syndrome. ERR-alpha was also identified as an adverse marker for breast cancer progression; ERR-alpha-positive tumors have a poor prognosis. To screen and to identify environmental compounds that perturb the PGC/ERR signaling pathways could provide valuable information for potential therapeutic or preventive measures in the treatment of metabolic disease. For identifying PGC/ERR agonists, PGC/ERR cell line (provided by NTP) has been used to screen Tox21 10K library.\nAssay Protocol Summary: The PGC/ERR cells were dispensed at 2,000 cells/5 ul/well in 1536-well white plates using a Multidrop dispenser. After the assay plates were incubated at a 37 C/5% CO2 incubator for 6 hours, 23 nL of compounds dissolved in DMSO, positive and negative controls or DMSO only was transferred to the assay plate by a pin tool. The plates were incubated at 37 C for 18 hours. 4 ul/well of One-Glo reagent was added into the assay plates using a Flying Reagent Dispenser. After 30-minute incubation at room temperature, the luminescence intensity in the plates was measured using a ViewLux plate reader."}
{"compound": "Cc1ccc(O)c([N+](=O)[O-])c1", "Potency": "inactive"}
{"compound": "CC[C@@]1(c2ccccc2)NC(=O)N(C)C1=O", "Potency": "inactive"}
{"compound": "CC/C=C/CCCCCCCCCCOC(C)=O", "Potency": "inactive"}
{"compound": "CCCCC(CC)COC(=O)CC#N", "note": "(stereo not given)", "Potency": "inactive"}
{"compound": "CC/C=C\\CCOC(=O)c1ccccc1", "Potency": "inactive"}
{"compound": "NNC(=O)OCc1ccccc1", "Potency": "inactive"}
{"compound": "COc1cnc(NS(=O)(=O)c2ccc(N)cc2)nc1", "Potency": "inactive"}
{"compound": "CC(=O)c1c(C)cc(C(C)(C)C)cc1C", "Potency": "inactive"}
{"compound": "C=CC(=O)CC", "Potency": "inactive"}
{"compound": "Nc1nc(Cl)cc(Cl)n1", "Potency": "inactive"}
{"compound": "C=CCCCCCCCCCCCCCC", "activation": "-5.23% [at 19 µM]"}
{"compound": "COC(=O)/C=C(\\C)CCC=C(C)C", "Potency": "inactive"}
{"compound": "CCC(C)(C)C", "Potency": "inactive"}
{"compound": "CC(C)c1cc(C(C)C)cc(C(C)C)c1", "Potency": "inactive"}
{"compound": "C[C@]12C=CC(=O)C=C1[C@@H](F)C[C@@H]1[C@@H]2[C@@H](O)C[C@@]2(C)[C@H]1CC[C@]2(O)C(=O)CO", "Potency": "6.68 µM (active)"}
{"compound": "CC(C)(Sc1cc(C(C)(C)C)c(O)c(C(C)(C)C)c1)Sc1cc(C(C)(C)C)c(O)c(C(C)(C)C)c1", "Potency": "inactive"}
{"compound": "CC/C=C\\CCCCCCCCCCOC(C)=O", "Potency": "inactive"}
{"compound": "CC(=O)SC[C@@H](C)C(=O)N1CCC[C@H]1C(=O)N[C@@H](Cc1ccccc1)C(=O)O", "Potency": "inactive"}
{"compound": "Cc1ccccc1OCC(=O)O", "Potency": "inactive"}
{"compound": "CC(=O)SCC(CC(=O)c1ccc(C)cc1)C(=O)O", "note": "(stereo not given)", "Potency": "inactive"}
{"compound": "COC(=O)C(c1ccccc1Cl)N1CCc2sccc2C1", "note": "(stereo not given)", "Potency": "inactive"}
{"compound": "C=CC(=O)OCCOCCOCC", "Potency": "inactive"}
{"compound": "N=C(N)S(=O)O", "Potency": "inactive"}
{"compound": "C/C=C(\\C)C(=O)OC/C=C(\\C)CCC=C(C)C", "Potency": "inactive"}
{"compound": "Cc1ccc(N)nc1", "Potency": "inactive"}
{"compound": "CCO[Si](CC(C)C)(OCC)OCC", "Potency": "inactive"}
{"compound": "CN(C)CCC[C@@]1(c2ccc(F)cc2)OCc2cc(C#N)ccc21", "Potency": "inactive"}
{"compound": "C[n+]1ccccc1/C=N/O", "Potency": "inactive"}
{"compound": "CCC(C)c1nccnc1OC", "note": "(stereo not given)", "Potency": "inactive"}
{"compound": "COc1ccc2cc(CCC(C)=O)ccc2c1", "Potency": "13.3 µM (active)"}
{"compound": "O=C1CCCc2c(O)cccc21", "Potency": "inactive"}
{"compound": "C[C@@H](CN1CC(=O)NC(=O)C1)N1CC(=O)NC(=O)C1", "Potency": "inactive"}
{"compound": "C=CCn1cc[n+](C)c1", "Potency": "inactive"}
{"compound": "NC(=O)CC[C@@H](N)C(=O)O", "Potency": "inactive"}
{"compound": "BrCCOc1ccccc1", "Potency": "inactive"}
{"compound": "N[C@H]1C(O)O[C@H](CO)[C@@H](O)[C@@H]1O", "note": "(stereo not given in full)", "Potency": "inactive"}
{"compound": "CC(C)OC(=O)C(C(=O)OC(C)C)=C1SC=CS1", "Potency": "inactive"}
{"compound": "CC(C)(C)c1ccc(N)cc1", "Potency": "inactive"}
{"compound": "CC(=O)Nc1ccc(OCCOCCOc2ccc(NC(C)=O)cc2)cc1", "Potency": "inactive"}
{"compound": "CCCCCC(CC)OC(=O)CCCOc1ccc(Cl)cc1Cl", "note": "(stereo not given)", "Potency": "inactive"}
